Measured values as given in PubChem BioAssay (NCATS).
Results filed as inconclusive are left out. The list shows a part of the results. Activity calls are given as the source filed them. Unless noted, the call rests on the fitted dose curve; in most records, active means well fitted curve in the direction sought with a large enough effect; inconclusive means small, poorly fitted or top-dose-only effect, or another doubt; inactive means no such curve, though single readings can be large; an effect the other way counts as inactive or inconclusive.

How the values were obtained:
[1] = target: Tyrosine-protein kinase Yes (Homo sapiens) (UniProt P07947); test: qHTS for small molecule inhibitors of Yes1 kinase: Primary Screen (AID 686947); conditions: Yes1 kinase biochemical qHTS inhibition; further: potency means the concentration at half of the fitted maximal effect; nearly all actives have a fitted effect of over 60% in size
Tyrosine-protein kinase Yes (Homo sapiens), sequence (P07947 whole entry, looked up): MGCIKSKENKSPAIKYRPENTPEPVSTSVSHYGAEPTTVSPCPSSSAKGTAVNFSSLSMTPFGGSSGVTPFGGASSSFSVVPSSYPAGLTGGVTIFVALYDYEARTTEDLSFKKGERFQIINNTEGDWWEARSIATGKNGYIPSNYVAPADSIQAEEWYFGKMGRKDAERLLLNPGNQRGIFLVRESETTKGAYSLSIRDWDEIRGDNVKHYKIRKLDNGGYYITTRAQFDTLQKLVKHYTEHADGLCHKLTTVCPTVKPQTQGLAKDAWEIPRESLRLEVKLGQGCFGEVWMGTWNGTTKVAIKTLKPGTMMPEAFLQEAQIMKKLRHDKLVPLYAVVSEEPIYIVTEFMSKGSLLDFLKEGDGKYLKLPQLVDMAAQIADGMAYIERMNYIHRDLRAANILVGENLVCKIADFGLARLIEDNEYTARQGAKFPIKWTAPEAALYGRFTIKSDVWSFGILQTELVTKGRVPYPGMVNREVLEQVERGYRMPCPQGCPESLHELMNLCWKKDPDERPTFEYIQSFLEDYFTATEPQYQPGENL
Method in brief: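 ADP-Glo luminescence reports ADP formed by 4 nM Yes1 phosphorylating poly(E4Y) (0.3 mg/mL) with 0.1 mM ATP for 60 min at room temperature, following 20 min compound preincubation; normalised between DMSO wells with and without enzyme.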

[2] = qHTS for small molecule inhibitors of Yes1 kinase: Counter Assay (AID 686950);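 further: no kinase present so only ADP-Glo detection of a fixed ADP amount is tested; luminescence from ADP-Glo reporting ADP in a fixed ATP and ADP mixture; 0% = DMSO wells with ATP plus ADP and -100% = ATP-only wells without ADP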
Method in brief: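 Measuring interference with ADP-Glo, the assay ran 60 min at room temperature on an ATP/ADP mix lacking enzyme. Values were normalized to ATP-plus-ADP (maximum) and ATP-only (minimum) DMSO controls.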

[3] = target: Bifunctional 3'-5' exonuclease/ATP-dependent helicase WRN (Homo sapiens) (UniProt Q14191); test: qHTS for Inhibitors of WRN Helicase: Confirmatory Assay for Cherry-picked Compounds. (AID 720497); further: nearly all actives have a fitted effect of over 65% in size
Bifunctional 3'-5' exonuclease/ATP-dependent helicase WRN (Homo sapiens), sequence (Q14191 whole entry, looked up): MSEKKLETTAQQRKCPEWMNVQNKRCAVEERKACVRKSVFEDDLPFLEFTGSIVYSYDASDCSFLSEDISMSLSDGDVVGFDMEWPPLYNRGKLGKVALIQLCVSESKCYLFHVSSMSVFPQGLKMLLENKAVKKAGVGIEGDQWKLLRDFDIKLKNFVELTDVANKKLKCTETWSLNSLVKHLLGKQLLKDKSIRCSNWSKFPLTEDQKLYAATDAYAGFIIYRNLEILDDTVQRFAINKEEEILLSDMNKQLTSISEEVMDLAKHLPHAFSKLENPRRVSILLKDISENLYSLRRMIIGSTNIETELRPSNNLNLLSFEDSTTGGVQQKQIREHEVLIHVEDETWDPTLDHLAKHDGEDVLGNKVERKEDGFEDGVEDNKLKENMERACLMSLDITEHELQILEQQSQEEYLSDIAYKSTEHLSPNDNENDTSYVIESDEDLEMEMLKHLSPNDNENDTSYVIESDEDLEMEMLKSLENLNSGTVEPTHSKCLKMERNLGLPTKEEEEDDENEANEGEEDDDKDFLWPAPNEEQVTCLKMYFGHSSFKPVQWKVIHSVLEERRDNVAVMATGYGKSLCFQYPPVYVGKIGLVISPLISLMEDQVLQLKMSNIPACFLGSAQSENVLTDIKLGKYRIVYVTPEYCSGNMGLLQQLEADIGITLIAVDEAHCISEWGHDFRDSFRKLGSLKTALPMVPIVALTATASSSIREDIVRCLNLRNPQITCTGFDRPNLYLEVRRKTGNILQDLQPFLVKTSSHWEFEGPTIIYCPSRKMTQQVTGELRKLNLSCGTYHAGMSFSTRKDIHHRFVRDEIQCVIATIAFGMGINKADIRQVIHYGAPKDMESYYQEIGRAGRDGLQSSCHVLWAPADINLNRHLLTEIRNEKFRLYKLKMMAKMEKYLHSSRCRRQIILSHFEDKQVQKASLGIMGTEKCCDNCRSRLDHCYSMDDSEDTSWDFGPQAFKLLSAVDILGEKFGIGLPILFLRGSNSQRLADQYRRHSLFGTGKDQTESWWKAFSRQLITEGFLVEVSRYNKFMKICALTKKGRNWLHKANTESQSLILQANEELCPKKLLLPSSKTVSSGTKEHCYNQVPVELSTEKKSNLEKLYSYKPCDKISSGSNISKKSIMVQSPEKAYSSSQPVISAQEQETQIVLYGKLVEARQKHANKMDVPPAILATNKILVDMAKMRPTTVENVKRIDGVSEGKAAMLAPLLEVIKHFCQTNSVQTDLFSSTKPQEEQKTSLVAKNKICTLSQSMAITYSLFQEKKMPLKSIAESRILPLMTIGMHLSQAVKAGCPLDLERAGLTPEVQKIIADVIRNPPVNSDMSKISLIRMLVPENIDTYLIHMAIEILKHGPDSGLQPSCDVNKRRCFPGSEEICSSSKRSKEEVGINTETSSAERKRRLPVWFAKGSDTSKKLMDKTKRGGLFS
Method in brief: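 Helicase activity is tracked as a kinetic fluorescence signal (excitation 525 nm, emission 598 nm) after 100 nM forked duplex DNA and 2 mM ATP are added to 20 nM WRN that has been preincubated 15 min with compound at room temperature.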

[4] = qHTS for Inhibitors of WRN Helicase: Thiazole Orange DNA Binding Counterscreen (AID 720499);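 further: drop in dye fluorescence marks compound binding to DNA; on the % scale 0 is the no-effect control and ±100 the full control effect; nearly all actives have a fitted effect of over 60% in size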
Method in brief: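 Unlabeled DNA at 50 nM is mixed with 100 nM thiazole orange, compounds are pin-transferred in, the plate sits 15 min at room temperature, and fluorescence is then read at 480 nm excitation, 530 nm emission.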

[5] = target: RecQ-like DNA helicase BLM (Homo sapiens) (UniProt P54132); test: qHTS for Inhibitors of WRN Helicase: BLM Helicase Counterscreen for WRN Inhibitors (AID 720503);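 further: plate controls were DMSO vehicle for no effect and enzyme-free control wells for full effect; nearly all actives have a fitted effect of over 60% in size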
RecQ-like DNA helicase BLM (Homo sapiens), sequence (P54132 whole entry, looked up): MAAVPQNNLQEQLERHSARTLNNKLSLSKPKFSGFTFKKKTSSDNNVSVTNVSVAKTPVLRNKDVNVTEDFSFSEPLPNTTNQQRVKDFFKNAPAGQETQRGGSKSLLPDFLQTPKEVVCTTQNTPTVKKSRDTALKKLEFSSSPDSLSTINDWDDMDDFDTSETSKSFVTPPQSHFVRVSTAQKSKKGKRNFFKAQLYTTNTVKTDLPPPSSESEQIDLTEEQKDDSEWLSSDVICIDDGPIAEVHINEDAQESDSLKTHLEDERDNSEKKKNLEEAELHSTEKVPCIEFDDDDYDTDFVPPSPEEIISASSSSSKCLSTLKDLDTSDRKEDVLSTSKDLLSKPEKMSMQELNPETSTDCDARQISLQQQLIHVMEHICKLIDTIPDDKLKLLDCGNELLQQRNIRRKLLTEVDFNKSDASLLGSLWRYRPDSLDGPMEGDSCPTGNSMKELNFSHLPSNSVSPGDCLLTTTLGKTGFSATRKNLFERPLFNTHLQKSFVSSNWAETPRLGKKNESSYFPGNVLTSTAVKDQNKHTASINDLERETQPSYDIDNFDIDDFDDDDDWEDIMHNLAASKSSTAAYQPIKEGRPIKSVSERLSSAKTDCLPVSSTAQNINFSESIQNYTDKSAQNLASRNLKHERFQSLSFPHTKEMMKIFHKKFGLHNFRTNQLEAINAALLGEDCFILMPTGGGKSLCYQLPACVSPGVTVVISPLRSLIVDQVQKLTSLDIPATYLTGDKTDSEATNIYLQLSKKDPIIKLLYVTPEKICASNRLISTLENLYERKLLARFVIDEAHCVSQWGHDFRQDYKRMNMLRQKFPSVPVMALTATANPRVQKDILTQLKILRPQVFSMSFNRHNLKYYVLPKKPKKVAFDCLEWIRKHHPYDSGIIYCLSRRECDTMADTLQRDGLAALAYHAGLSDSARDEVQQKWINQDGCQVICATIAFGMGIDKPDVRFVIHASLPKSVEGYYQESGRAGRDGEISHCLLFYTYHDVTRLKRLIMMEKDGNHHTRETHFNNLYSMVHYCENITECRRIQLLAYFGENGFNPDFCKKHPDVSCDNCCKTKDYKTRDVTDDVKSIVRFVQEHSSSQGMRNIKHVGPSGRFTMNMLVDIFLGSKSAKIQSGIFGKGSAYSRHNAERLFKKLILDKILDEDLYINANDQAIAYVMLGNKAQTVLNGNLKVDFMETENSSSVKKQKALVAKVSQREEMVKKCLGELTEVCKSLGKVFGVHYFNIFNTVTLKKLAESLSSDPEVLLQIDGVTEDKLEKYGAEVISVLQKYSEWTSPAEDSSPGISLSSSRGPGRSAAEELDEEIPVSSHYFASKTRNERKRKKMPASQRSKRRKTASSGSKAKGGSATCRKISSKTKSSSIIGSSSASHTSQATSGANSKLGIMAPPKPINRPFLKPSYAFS
Method in brief: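 BLM at 1 nM was preincubated with compound for 15 min at room temperature in 25 mM Tris-HCl pH 8.0, 50 mM NaCl, 2 mM MgCl2, 1 mM DTT and 0.01% Tween-20. Unwinding was started with 100 nM DNA and 2 mM ATP (final). Fluorescence (ex 525/em 598 nm) was read twice, 15 min apart, and normalized to enzyme-free and DMSO controls.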

[6] = target: Flap endonuclease 1 (Homo sapiens) (UniProt P39748); test: qHTS Assay for the Inhibitors of FEN1: Confirmatory Assay for Cherry-picked Compounds (AID 720498); conditions: FEN1 flap cleavage, TAMRA/BHQ2 fluorogenic DNA substrate; further: potency means the concentration at half of the fitted maximal effect; nearly all actives have a fitted effect of over 60% in size
Flap endonuclease 1 (Homo sapiens), sequence (P39748 whole entry, looked up): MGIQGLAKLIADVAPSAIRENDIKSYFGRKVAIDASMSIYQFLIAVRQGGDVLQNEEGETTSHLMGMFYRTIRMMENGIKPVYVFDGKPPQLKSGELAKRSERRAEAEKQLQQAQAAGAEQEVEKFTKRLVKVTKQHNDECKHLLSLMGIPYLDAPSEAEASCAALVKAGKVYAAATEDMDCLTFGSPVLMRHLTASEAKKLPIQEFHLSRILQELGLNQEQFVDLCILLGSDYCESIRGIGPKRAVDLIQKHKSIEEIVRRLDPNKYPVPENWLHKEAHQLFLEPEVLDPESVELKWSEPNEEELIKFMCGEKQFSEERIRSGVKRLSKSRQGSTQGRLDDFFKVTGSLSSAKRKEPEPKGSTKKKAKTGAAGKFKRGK
Method in brief: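 Human FEN1 (10 nM reagent) was preincubated with compounds for 15 min at room temperature, then 50 nM final double-flap DNA substrate (5'-TAMRA flap, BHQ-2 quencher strand) was added. Fluorescence (ex 525/em 598 nm) was read at 0 and 15 min.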

[7] = target: DNA polymerase eta (Homo sapiens) (UniProt Q9Y253); test: qHTS for Inhibitors of Polymerase Eta: Confirmatory Assay for Cherry-picked Compounds (AID 720502); conditions: Pol eta primer extension, TAMRA/BHQ fluorescence, 10 min; further: potency means the concentration at half of the fitted maximal effect
DNA polymerase eta (Homo sapiens), sequence (Q9Y253 whole entry, looked up): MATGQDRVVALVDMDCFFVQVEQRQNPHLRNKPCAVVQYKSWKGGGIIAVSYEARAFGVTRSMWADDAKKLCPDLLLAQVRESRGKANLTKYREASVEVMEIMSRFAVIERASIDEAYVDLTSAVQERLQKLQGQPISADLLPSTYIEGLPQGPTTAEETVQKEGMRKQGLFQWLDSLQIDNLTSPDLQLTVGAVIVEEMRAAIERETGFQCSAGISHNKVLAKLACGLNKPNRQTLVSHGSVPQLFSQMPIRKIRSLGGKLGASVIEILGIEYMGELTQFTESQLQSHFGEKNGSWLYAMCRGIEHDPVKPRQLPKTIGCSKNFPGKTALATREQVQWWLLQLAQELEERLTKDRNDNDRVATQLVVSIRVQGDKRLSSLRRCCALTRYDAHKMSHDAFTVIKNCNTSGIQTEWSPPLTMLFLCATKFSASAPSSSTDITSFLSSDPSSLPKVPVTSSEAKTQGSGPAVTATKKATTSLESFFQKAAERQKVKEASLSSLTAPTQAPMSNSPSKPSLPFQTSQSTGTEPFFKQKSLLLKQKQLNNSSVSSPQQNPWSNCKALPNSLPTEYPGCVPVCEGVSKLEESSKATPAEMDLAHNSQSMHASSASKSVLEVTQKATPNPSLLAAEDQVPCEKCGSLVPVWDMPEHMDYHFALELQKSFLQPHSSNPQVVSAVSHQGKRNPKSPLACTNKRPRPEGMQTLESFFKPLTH
Method in brief: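 Enzyme at 10 nM is mixed with pin-transferred compound and left 15 min at room temperature. Substrate (50 nM final) is then added, and plates are read at 0 min and after 10 min.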

[8] = qHTS assay for small molecule agonists of the antioxidant response element (ARE) signaling pathway measured by Nrf2-dependant transcriptional activity (AID 720636; active means well fitted curve in the direction sought with a large enough effect in the repeat runs; an effect the other way counts as inactive or inconclusive;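 further: HepG2 cells with an ARE-driven luciferase reporter; % of control where 0% means no effect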)
Method in brief: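 Reporter gene assay, HepG2 ARE-luc: 16 hr compound, 37 C, 5% CO2; read-out luciferase luminescence.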

[9] = qHTS assay for cell viability of HEK293 cells (AID 743288); conditions: ATP luminescence (CellTiter-Glo), 18 h; max response: stronger effect = lower value; further: potency means the concentration at half of the fitted maximal effect; nearly all actives have a fitted effect of over 50% in size
Method in brief: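 Quantitative high-throughput screen: compounds were pinned onto parental HEK293 cells (2,000 per well) after a minimum 5 h settling at 37 C, incubated 18 h at 37 C, and intracellular ATP measured by luciferase luminescence.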

[10] = qHTS profiling of the MIPE4 collection as inhibitors of Plasmodium falciparum (3D7) proliferation (AID 743344; call rule not given here;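 further: scaled between DMSO vehicle wells and 0.29 µM artemisinin as full inhibition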); conditions: P. falciparum 3D7 in erythrocytes, SYBR Green DNA fluorescence, 72 h; at 5.51 µM (top of the series) unless noted
Method in brief: (§1)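 Parasite DNA was quantified by SYBR Green I fluorescence (ex 485, em 535 nm) after overnight lysis in saponin/Triton buffer at room temperature. Cultures at 0.3% parasitemia and 2.5% hematocrit were first exposed to compound for 72 h at 37 C; signals were normalised to artemisinin (0.29 uM) and vehicle wells.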

[11] = qHTS profiling of the MIPE4 collection as inhibitors of Plasmodium falciparum (DD2) proliferation (AID 743345; call rule not given here); conditions: P. falciparum Dd2 in erythrocytes, SYBR Green DNA, 72 h; at 5.51 µM (top of the series) unless noted
Method in brief: as §1

[12] = qHTS profiling of the MIPE4 collection as inhibitors of Plasmodium falciparum (DD2) proliferation (Rep 2) (AID 743346; call rule not given here); conditions: P. falciparum Dd2 in erythrocytes, SYBR Green DNA, 72 h; at 5.51 µM (top of the series) unless noted
Method in brief: as §1

[13] = qHTS profiling of the MIPE4 collection as inhibitors of Plasmodium falciparum (HB3) proliferation (AID 743347; call rule not given here;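 further: plate controls were DMSO vehicle wells for no effect and artemisinin wells for full effect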); conditions: P. falciparum HB3 in erythrocytes, SYBR Green DNA, 72 h; at 5.51 µM (top of the series) unless noted
Method in brief: as §1

[14] = target: Cytochrome P450 3A4 (Homo sapiens) (UniProt P08684); test: qHTS Assay for Inhibitors and Substrates of Cytochrome P450 3A4 (AID 884); further: potency means the concentration at half of the fitted maximal effect; nearly all actives have a fitted effect of over 50% in size
Cytochrome P450 3A4 (Homo sapiens), sequence (P08684 whole entry, looked up): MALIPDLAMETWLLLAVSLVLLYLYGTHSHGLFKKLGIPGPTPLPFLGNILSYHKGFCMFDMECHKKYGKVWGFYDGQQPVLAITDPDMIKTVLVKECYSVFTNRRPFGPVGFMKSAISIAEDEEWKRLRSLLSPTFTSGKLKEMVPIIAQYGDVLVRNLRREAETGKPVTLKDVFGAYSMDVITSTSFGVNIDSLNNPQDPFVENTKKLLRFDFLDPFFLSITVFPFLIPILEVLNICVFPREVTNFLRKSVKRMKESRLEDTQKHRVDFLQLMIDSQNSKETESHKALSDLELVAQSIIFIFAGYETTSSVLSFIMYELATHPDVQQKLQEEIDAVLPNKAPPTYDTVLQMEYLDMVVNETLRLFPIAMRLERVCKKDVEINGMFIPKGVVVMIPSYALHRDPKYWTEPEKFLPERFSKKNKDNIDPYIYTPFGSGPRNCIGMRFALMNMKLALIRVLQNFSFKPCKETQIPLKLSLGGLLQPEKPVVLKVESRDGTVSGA
Method in brief: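 Luminescent readout of luciferin produced by CYP3A4 (20 nM) dealkylation of Luciferin-PPXE, 25 uM (its KM). NADPH-driven reaction ran 60 min at RT after 10 min compound preincubation; data scaled to 57 uM ketoconazole as 100% inhibition.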

[15] = target: Cytochrome P450 3A4 (Homo sapiens) (UniProt P08684); test: qHTS Assay for Activators of Cytochrome P450 3A4 (AID 885); further: nearly all actives have a fitted effect of over 65% in size
Method in brief: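 Human CYP3A4 dealkylates Luciferin-PPXE to luciferin, which luciferase detection converts to light. Substrate was at its KM (25uM), buffer 200mM KPO4, reaction 60 min at RT.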

COc1cc(O)c2c(c1)/C=C/C[C@H](O)[C@H](O)C(=O)/C=C\C[C@H](C)OC2=O
Potency [1]: 2.44 µM (active)

CNC(=O)Oc1cc(C)c(C=Cc2cncc(C(=O)NC)c2)c(C)c1
Potency [1]: 0.654 µM (active)
outcome [2]: inactive

O=C(O)COc1ccccc1/C=C1\C(=O)NC(=O)N(CCC2=CCCCC2)C1=O
outcome [3]: inactive
outcome [4]: inactive
outcome [5]: inactive

Cc1ccc2c(c1)=C/C(=C\c1c(O)[nH]c(=O)[nH]c1=O)C(=O)N=2
outcome [3]: inactive
outcome [4]: inactive
outcome [5]: inactive

COc1cccc(N2C(=O)NC(=O)/C(=C\c3ccc([N+](=O)[O-])s3)C2=O)c1
Potency [6]: 8.49 µM (active)
Potency [7]: 37.9 µM (active)

O=C1NC(=O)N(c2ccc(F)cc2)C(=O)/C1=C/c1ccc2c(c1)CCCN2Cc1ccccc1
Potency [7]: 84.9 µM (active)

CC/C(=C(\c1ccc(O)cc1)c1ccc(OCCN(C)C)cc1)c1ccccc1
Potency [8]: inactive

CCC[CH2][Sn]([CH2]CCC)([CH2]CCC)[O]C(=O)c1ccccc1
Potency [9]: 7.08 µM (active)

CC[C@H](C)[C@H]1O[C@]2(C=C[C@@H]1C)C[C@@H]1C[C@@H](C/C=C(\C)[C@@H](O[C@H]3C[C@H](OC)[C@@H](O[C@H]4C[C@H](OC)[C@@H](NC)[C@H](C)O4)[C@H](C)O3)[C@@H](C)/C=C/C=C3\CO[C@@H]4[C@H](O)C(C)=C[C@@H](C(=O)O1)[C@]34O)O2
Potency [9]: 50.1 µM (active)

COC(=O)C1(O)CC2OC1(C)n1c3ccccc3c3c4c(c5c6ccccc6n2c5c31)C(=O)NC4 (stereo not given)
parasite growth, % of DMSO control [10]: 4.95%
parasite growth remaining, % of DMSO control (lower = more inhibition) [11]: 7.86%
parasite growth, % of control (lower = inhibition) [12]: 21.3%
growth, % of control [13]: 4.75%

CC(C)(N)CNC(=O)CC1CCC2(CC1)OOC1(O2)C2CC3CC(C2)CC1C3 (stereo not given)
parasite growth, % of DMSO control [10]: 4.69% [at 28.5 µM]
parasite growth remaining, % of DMSO control (lower = more inhibition) [11]: 6.94% [at 28.5 µM]
parasite growth, % of control (lower = inhibition) [12]: 27.3% [at 28.5 µM]
growth, % of control [13]: 5.72% [at 28.5 µM]

CC1=CC[C@@H]2[C@@H](C1)c1c(O)cc(CC#CCCCNS(C)(=O)=O)cc1OC2(C)C
Potency [14]: 2.51 µM (active)
Potency [15]: inactive
